# Source: PubChem
# TDP1 cell CPT – DT40-hTDP1 cell growth loss with CPT; Potency, µM (highest dose often 46.2 µM), for the others: at the top dose activity change, negative = growth inhibition, most hits filed as inhibitors; actives 12% (n = 420,000); chicken DT40 Tdp1-/-;hTDP1 cells + 20 nM CPT, ATP luminescence, 48 h; further: nearly all actives have a fitted effect of over 55% in size
#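 Cell growth measured by CellTiter-Glo luminescence after a minimum 48 h, 37 C compound exposure with 20 nM CPT in Tdp1-knockout DT40 cells stably expressing hTDP1, seeded 400/well; qHTS titration format.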
# ELG1 DNA repair – inhibitors of ELG1-dependent DNA repair in HEK293T cells. HEK293T ELG1-luciferase reporter, luminescence, 16 h; DNA damage induced by 5-fluorouridine. actives 2.3% (n = 330,000). Potency, µM (series often up to 46.1 µM), for inactives: top-dose activity change, negative = inhibition, hits mostly inhibitors; further: nearly all actives have a fitted effect of over 55% in size
#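 Quantitative HTS, concentration-response format. 2,000 cells/well co-treated with 5-fluorouridine and compound, 16 hr in 5% CO2 at 37 °C; ONE-Glo luminescence read after 30 min.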
# Gal4-VP16 FLuc – counter-screen for ROR gamma inhibitors: Gal4-VP16 reporter; Drosophila S2 Gal4-VP16 UAS-luciferase, luminescence, 20 h; Potency, µM (series often up to 53.6 µM), without a hit: at the top dose activity, negative = inhibition, actives largely listed as inhibitors; actives 3.5% (n = 310,000); AID 2546;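 further: Gal4-VP16 expression switched on by copper sulfate through the metallothionein promoter; nearly all actives have a fitted effect of over 50% in size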
# 12-LOX inh – ALOX12 (human) lipoxygenase inhibition. actives 1.1% (n = 580,000). Potency, µM (highest dose often 108 µM), for the others: top-dose activity change, negative = inhibition, actives largely listed as inhibitors. purified 12hLO, xylenol orange hydroperoxide absorbance. P18054. AID 1671190
#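 Purified human 12hLO (150 nM final) in 25 mM Hepes, 0.01% Triton X-100, pH 7.0 was preincubated 15 min at room temperature with compound. Then 40 uM arachidonic acid was added, 30 min. Hydroperoxide was read by Fe-XO absorbance ratio 573/405 nm.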
# DT40 TDP1 no CPT – qHTS for Inhibitors of human tyrosyl-DNA phosphodiesterase 1 (TDP1): qHTS in cells in absence of CPT; DT40 Tdp1-/- hTDP1 cells, no CPT, ATP luminescence, 48 h; Potency, µM (top dose mostly 46.2 µM), without a hit: at the highest dose activity change, negative = growth inhibition, usual class: inhibitors; actives 15% (n = 420,000); further: nearly all actives have a fitted effect of over 55% in size
#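 Growth of hTDP1-complemented DT40 Tdp1-knockout cells is measured by ATP luminescence after at least 48 hr compound exposure at 37 °C, with DMSO substituting for the 20 nM CPT used in the parallel screen.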
# RORgamma inh – ROR gamma (mouse) transcription inhibition. actives 5.4% (n = 310,000). AID 2551. Drosophila S2 Gal4-RORgamma UAS-luciferase reporter, 20 h. Potency, µM (doses to about 53.6 µM), for the others: at the highest dose activity change, negative = inhibition, hits mostly inhibitors; further: nearly all actives have a fitted effect of over 60% in size
# Target sequence (P51450 whole entry, looked up, the tested form may be a part): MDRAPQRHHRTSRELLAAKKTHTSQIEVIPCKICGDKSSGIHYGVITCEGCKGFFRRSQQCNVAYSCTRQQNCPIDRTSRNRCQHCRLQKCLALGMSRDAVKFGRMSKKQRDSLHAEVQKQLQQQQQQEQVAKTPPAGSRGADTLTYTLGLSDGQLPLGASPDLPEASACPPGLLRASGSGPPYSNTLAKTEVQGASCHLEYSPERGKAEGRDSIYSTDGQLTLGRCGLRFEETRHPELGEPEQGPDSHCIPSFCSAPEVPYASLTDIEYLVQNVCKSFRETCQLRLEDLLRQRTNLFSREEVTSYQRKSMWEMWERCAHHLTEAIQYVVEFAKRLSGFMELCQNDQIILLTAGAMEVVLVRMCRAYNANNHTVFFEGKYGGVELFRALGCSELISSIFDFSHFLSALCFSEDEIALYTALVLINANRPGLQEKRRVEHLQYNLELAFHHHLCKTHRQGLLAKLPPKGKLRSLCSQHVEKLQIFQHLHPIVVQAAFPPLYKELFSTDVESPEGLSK
#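 Luciferase reporter read in Schneider cells carrying Gal4-RORγ (mouse) and UAS-Photinus luciferase; cells given compound 1 h before 700 uM copper sulfate induction, then incubated 20 h at ambient temperature.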
# An asterisk follows results filed as active; ? = inconclusive; nt = no result shown; [ ] = remark or other dose. Only some compounds are listed: those with a hit (about 15% of all), similar ones and a draw of the others. The call rests on the fitted dose curve; in most records, active means well fitted curve in the direction sought with a large enough effect; inconclusive means small, poorly fitted or top-dose-only effect, or another doubt; inactive means no such curve, though single readings can be large; an effect the other way counts as inactive or inconclusive. On the % scale 0 is the no-effect control and ±100 the full control effect; potency means the concentration at half of the fitted maximal effect.
SMILES,TDP1 cell CPT,ELG1 DNA repair,Gal4-VP16 FLuc,12-LOX inh,DT40 TDP1 no CPT,RORgamma inh
O=C(Cc1ccc(Cl)c(Cl)c1)NNC(=S)NCC1CCCO1 (centres undefined),-3%,-15%,-14%,0%,-2%,?
Cc1cccc(CSc2nc3c(cc2C#N)CCC3)c1,-9%,?,3%,-23%,-19%,?
CN(C)c1ccnc2c[cH-]cc12.[Fe].c1ccc(-[c-]2[c-](-c3ccccc3)[c-](-c3ccccc3)[c-](-c3ccccc3)[c-]2-c2ccccc2)cc1 (centres undefined),5.2µM*,?,1%,?,3.7µM*,-1%
O/N=C/c1ccnc(SCc2ccccc2)n1,-18%,?,3.5µM*,0%,-22%,0.56µM*
COc1ccccc1NC(=O)Nc1nc(CC(=O)Nc2ccc(F)cc2)cs1,?,?,nt,1%,16µM*,nt
Cn1c(NCC(O)c2ccccc2)nc2c1c(=O)n(Cc1ccc(Cl)cc1)c(=O)n2C (centres undefined),16µM*,?,-13%,17%,21µM*,?
CC(C)(C)c1cc(Cl)ccc1OCCOCCN1CCCC1,?,-12%,1%,?,13µM*,0%
COc1ccccc1NC(=O)CSc1nc(C)cc(C)c1C(=O)Nc1ccccc1,nt,nt,nt,32%,nt,nt
Oc1ccccc1-c1ccn[nH]1,-20%,?,nt,3%,-17%,nt
CCN(Cc1ccc(Cl)s1)C(=O)c1cnccn1,nt,nt,nt,35%,nt,nt
COc1cc(-c2ccc(C)cc2)nc2ccc(C(=O)N3CCC(C(N)=O)CC3)cc12,nt,nt,nt,-11%,nt,nt
CCC(C)n1cnc2c(c1=O)c1nc3ccccc3nc1n2Cc1ccc(OC)cc1 (centres undefined),?,?,-13%,0%,15µM*,?
Cc1cccnc1NC(=S)Nc1ccc(Cl)c(Cl)c1,-11%,?,?,8.9µM*,?,?
CCCCCn1c(NCCC)nc2c1c(=O)[nH]c(=O)n2C,nt,nt,nt,7%,nt,nt
O=C(N/N=C/c1ccco1)c1cc(-c2ccc(Cl)s2)[nH]n1,-2%,-2%,0%,?,0%,7%
COc1cc(/C=C/C(=O)c2ccc3c(c2)OCO3)cc(OC)c1OC,?,16µM*,nt,nt,12µM*,nt
Cc1ccc(NC(=O)c2nnn(-c3ccc4c(c3)OCCO4)c2N)cc1,?,?,3%,20%,?,-23%
CCOC(=O)c1c(CN2CCC(C)CC2)n(C)c2cc(Br)c(OC)cc12,?,-17%,0%,-16%,16µM*,-4%
Cc1cnc2c(C)ccc(C)c2c1/C=C/c1ccc(N(C)C)cc1,?,nt,nt,nt,16µM*,nt
CCOC(=O)C1(Cc2ccccc2C(F)(F)F)CCN(C2CCN(C(C)C)CC2)CC1,23µM*,1%,4%,0%,23µM*,4%
CCS(=O)(=O)c1ncc(Cl)c(C(=O)Nc2ccc(C)cc2)n1,1.6µM*,?,2µM*,10%,1.8µM*,5µM*
CCOC(=O)C(=N/O)/C(C)=N/NC(C)=O,-5%,16%,6%[10 µM],23%,-4%,-42%
CCCc1nc2ccc(NC(C)=O)cc2c(=O)n1Cc1ccc(Cl)cc1,?,?,-1%,-23%,23µM*,?
CCOC(=O)c1cnc(Nc2nc3ccccc3o2)nc1CSC(=S)N(CC)CC,0.15µM*,?,0.56µM*,1%,0.15µM*,0.56µM*
Cc1ccc(OCc2nc(C3CCN(C(=O)c4ccco4)CC3)no2)cc1,nt,nt,nt,25%,nt,nt
C=CCn1c(-c2ccccn2)n[nH]c1=S,-5%,nt,nt,10µM*,3%,nt
CCCCOc1ccc(Oc2ccc(C#N)c(C#N)c2)cc1,nt,nt,nt,3%,nt,nt
O=C(Cc1ccccc1)NNC(=S)Nc1ccccc1,-10%,-1%,-17%,-3%,?,?
